Mito fusion yeast – blocks mitochondrial division or promotes mitochondrial fusion. S. cerevisiae fusion-defective mutant growth rescue, CellTiterGlo 48 h. Potency, µM (series often up to 46.1 µM), hits mostly activators. 320,000 compounds, 0.23% hits. AID 485298; note: nearly all actives have a fitted effect of over 45% in size
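S. cerevisiae fusion-defective temperature-sensitive mutants (e.g. fzo1-1, mgm1-5) grown 48 h at 37C in YPEG (ethanol/glycerol non-fermentable) medium with 23 nl compound per well; growth rescue read as CellTiterGlo luminescence.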
A549 tox – A549 cytotoxicity, counter-screen for Nrf2 inhibitors; A549 ARE-Fluc cells, CellTiter-Fluor viability, 18-24 h; Potency, µM (highest dose often 46 µM), usual class: inhibitors; 390,000 compounds, 0.16% hits
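A549 ARE-Fluc cells in 5% FBS OPTI-MEM, 5000 cells/well, rested 2 h then exposed to compounds in concentration-response for 18-24 h at 37 °C. Viability by CellTiter-Fluor fluorescence (Ex 405/Em 525) after 30 min; luciferase luminescence (BugLite, 15 min, RT) read afterwards.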
Nrf2 block – inhibitors of Nrf2 signaling | A549 ARE-Fluc reporter, luciferase luminescence, 18-24 h | Potency, µM (titrated, usually from 46 µM), hits mostly inhibitors | 360,000 compounds, 2.1% hits | AID 504444; note: nearly all actives have a fitted effect of over 60% in size
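Nrf2 activity is the BugLite luminescence, read 15 min after reagent at room temperature, following CellTiter-Fluor cytotoxicity readout (30 min, 37C). Compound titrations were applied for 18-24 h to 5000 A549 ARE_Fluc cells/well in 5% FBS OPTI-MEM.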
mIDH1 inhibitor – inhibitors of human mutant IDH1 R132H. IDH1-R132H enzyme, NADPH consumption, diaphorase/resazurin fluorescence. Potency, µM (doses to about 76.6 µM), actives largely listed as inhibitors. 390,000 compounds, 0.093% hits. AID 602179; note: nearly all actives have a fitted effect of over 65% in size
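IDH1-R132H (0.5 ug/mL dispensed) in pH 7.5 Tris buffer was preincubated 30 min with compound, then given a substrate mix of 0.016 mM NADPH and 2 mM alpha-KG for 80 min at room temperature; remaining NADPH was read by diaphorase/resazurin fluorescence.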
TrxR1 substrate – substrates of rat thioredoxin reductase 1; O89049; purified TrxR1 substrate turnover, NADPH consumption readout; Potency, µM (series often up to 114 µM); 390,000 compounds, 0.01% hits; AID 588456; note: nearly all actives have a fitted effect of over 50% in size
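Rat TrxR1, dispensed at 90 nM, was prereduced with 400 uM NADPH (final) for 5 min at ~22 deg C, then incubated with compound 15 min before 400 uM selenite. A first-read NADPH fluorescence drop versus no-compound background flagged substrates.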
rTrxR1 inhibitor – rat TrxR1 inhibition. O89049. Potency, µM (top dose mostly 114 µM), actives largely listed as inhibitors. 390,000 compounds, 1% hits. recombinant rTrxR1, NADPH fluorescence consumption, selenite substrate; note: nearly all actives have a fitted effect of over 65% in size
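Rat TrxR1 (90 nM in the dispensed reagent) was pre-reduced with 400 uM NADPH for 5 min at room temperature, then incubated with compound for 15 min. After 400 uM selenite was added, NADPH fluorescence (Ex 340/Em 450 nm) was followed for 8 min.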
Resorufin autofl – interferes with resorufin fluorescence in IDH1 counter-screen; shares compounds with mIDH1 inhibitor; Resorufin detection reagent fluorescence interference, cell-free; inhibition of signal, % at 51.2 µM; 750 tested, under 10 active
IDH1 WT – inhibits human wild-type IDH1, mutant selectivity check | shares compounds with mIDH1 inhibitor | WT IDH1 enzyme, NADPH diaphorase/resazurin fluorescence | Potency, µM (highest dose often 115 µM), most hits filed as inhibitors | 750 compounds, 9% hits; note: nearly all actives have a fitted effect of over 55% in size
Target sequence (O75874 whole entry, looked up): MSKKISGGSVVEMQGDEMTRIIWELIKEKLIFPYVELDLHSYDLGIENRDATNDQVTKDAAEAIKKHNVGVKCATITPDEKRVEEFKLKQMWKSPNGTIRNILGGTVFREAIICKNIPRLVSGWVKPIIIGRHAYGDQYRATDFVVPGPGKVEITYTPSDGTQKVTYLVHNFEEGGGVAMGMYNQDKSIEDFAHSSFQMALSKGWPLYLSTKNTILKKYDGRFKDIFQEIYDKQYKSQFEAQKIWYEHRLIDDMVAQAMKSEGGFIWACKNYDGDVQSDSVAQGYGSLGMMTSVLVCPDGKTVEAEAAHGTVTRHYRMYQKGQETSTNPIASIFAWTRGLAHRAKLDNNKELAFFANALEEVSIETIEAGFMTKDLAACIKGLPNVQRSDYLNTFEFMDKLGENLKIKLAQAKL
mIDH1 confirm – inhibits human mutant IDH1 enzyme in cherrypick confirmation; IDH1 R132H enzyme, NADPH diaphorase/resazurin fluorescence; AID 624002; 750 compounds, 83% hits; shares compounds with mIDH1 inhibitor; Potency, µM (top dose mostly 76.6 µM), most hits filed as inhibitors; note: nearly all actives have a fitted effect of over 50% in size
Each line names hits and unclear results; the compound was inactive in the other large screens (follow-up assays come after a bar, where shown). In the library only some 3.1% were active in any assay of this set; here they are far more common. Calls come from the whole dose curve; as a rule, active = well fitted curve in the direction sought with a large enough effect; inconclusive = small, poorly fitted or top-dose-only effect, or another doubt; inactive = no such curve, though single readings can be large; an effect the other way counts as inactive or inconclusive.

O=C1CCN(C(=O)Cc2ccccc2[N+](=O)[O-])CC1	none
Cc1cc(C)nc(SCC(=O)NC2=NN=C(c3ccc(Br)cc3)CS2)n1	A549 tox inconclusive, mIDH1 inhibitor inconclusive (no result: Nrf2 block) | Resorufin autofl inactive | IDH1 WT inactive | mIDH1 confirm 45µM
Cc1cc(-c2n[nH]c(=S)n2CC(C)C)cs1	Nrf2 block inconclusive
CCOC(=O)c1c(-n2c(C)cc(C=C3C(=O)NC(=S)NC3=O)c2C)sc2c1CCCC2	A549 tox inconclusive, Nrf2 block inconclusive, mIDH1 inhibitor 14µM, rTrxR1 inhibitor 22µM | Resorufin autofl inactive | IDH1 WT 40µM | mIDH1 confirm 7.1µM
CCOC(=O)c1c(/N=C/c2c(O)n(-c3cccc(C)c3)c(=O)[nH]c2=O)sc2c1CCCC2	mIDH1 inhibitor inconclusive | Resorufin autofl inactive | IDH1 WT inactive | mIDH1 confirm 11µM
Cc1ccc(-n2nc3c(=O)n(CC(=O)NCC(C)c4ccccc4)nc(C)c3c2C)cc1 (configuration not stated)	mIDH1 inhibitor inconclusive (no result: Mito fusion yeast) | Resorufin autofl inactive | IDH1 WT inactive | mIDH1 confirm inactive

Bioassay records: PubChem BioAssay, National Center for Advancing Translational Sciences (NCATS)
